This is one part of a sample in which hits are shown more often than they occur.
GRP78 ERSR act = induces the endoplasmic reticulum stress response in human glioma cells. U87-MG GRP78 promoter luciferase reporter, 16 h. Potency, µM, usual class: activators. 420,000 tested, 0.02% active. AID 602332; note: series mostly up to about 76 µM; nearly all actives have a fitted effect of over 35% in size
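ERSR induction read as luciferase luminescence (Bright-Glo, 10 min at room temperature) in stably transfected human U87-MG glioma cells exposed to compounds for 16 h, using GRP78 as sensor.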
12-LOX inh = inhibitors of human 12S-lipoxygenase ALOX12. P18054. purified 12hLO, xylenol orange hydroperoxide absorbance. Potency, µM (series often up to 108 µM), actives largely listed as inhibitors. 580,000 tested, 1.1% active
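Purified human 12hLO (150 nM final) in 25 mM Hepes, 0.01% Triton X-100, pH 7.0 was preincubated 15 min at room temperature with compound. Then 40 uM arachidonic acid was added, 30 min. Hydroperoxide was read by Fe-XO absorbance ratio 573/405 nm.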
G9a inh = G9a (human) methyltransferase inhibition; Q96KQ7; G9a H3K9 monomethylation, AlphaScreen, 2 h; Potency, µM (titrated, usually from 102 µM), actives largely listed as inhibitors; 350,000 tested, 8.8% active; AID 504332; note: nearly all actives have a fitted effect of over 75% in size
Target sequence (Q96KQ7 913-1193 limits assumed): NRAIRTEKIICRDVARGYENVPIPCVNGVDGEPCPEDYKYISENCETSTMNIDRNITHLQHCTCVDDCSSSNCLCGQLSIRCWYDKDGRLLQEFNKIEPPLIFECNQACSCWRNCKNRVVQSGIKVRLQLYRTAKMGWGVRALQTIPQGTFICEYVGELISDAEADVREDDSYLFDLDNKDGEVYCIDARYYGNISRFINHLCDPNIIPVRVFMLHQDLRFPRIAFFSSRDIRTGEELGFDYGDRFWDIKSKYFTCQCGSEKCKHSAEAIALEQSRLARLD
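Quantitative HTS format: methyltransferase activity on a biotin-tagged H3K9 peptide is measured by AlphaScreen, using a rabbit anti-monomethyl-H3K9 antibody with streptavidin donor and anti-IgG acceptor beads. Final levels are 20 nM enzyme, 500 nM peptide, 20 uM SAM; 2 h RT.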
VDR inhibitor = blocks the human vitamin D receptor | P11473 | VDR-SRC2-3 peptide fluorescence polarization, 2 h | Potency, µM, most hits filed as inhibitors | 400,000 tested, 0.93% active | AID 504847
Target sequence (P11473 whole entry, looked up): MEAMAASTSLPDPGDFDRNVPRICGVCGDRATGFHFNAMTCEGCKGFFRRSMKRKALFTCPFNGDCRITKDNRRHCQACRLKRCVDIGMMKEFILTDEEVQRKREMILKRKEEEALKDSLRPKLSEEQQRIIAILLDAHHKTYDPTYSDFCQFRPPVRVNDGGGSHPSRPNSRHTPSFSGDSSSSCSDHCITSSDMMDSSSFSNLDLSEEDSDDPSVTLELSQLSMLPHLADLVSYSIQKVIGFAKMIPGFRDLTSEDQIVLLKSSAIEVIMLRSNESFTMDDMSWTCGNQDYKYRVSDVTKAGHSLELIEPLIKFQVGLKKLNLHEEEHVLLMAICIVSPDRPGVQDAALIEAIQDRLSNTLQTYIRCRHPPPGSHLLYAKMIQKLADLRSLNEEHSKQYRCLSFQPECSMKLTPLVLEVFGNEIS
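Measured by FP: displacement of SRC2-3 coactivator peptide from VDR by library compounds, following a two-hour ambient incubation.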
Sfp PPTase inh = blocks B. subtilis Sfp PPTase activity. Q9F4F7. Biochemical Sfp PPTase activity, qHTS. Potency, µM, hits mostly inhibitors. 310,000 tested, 3.5% active. AID 1490;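 note: the enzyme is Sfp with the accession as filed and its product quenches rhodamine fluorescence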
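Fluorescence-quenching assay with 15 nM Sfp, 5 uM rhodamine-CoA and 12.5 uM BHQ-2-labelled ybbR peptide in pH 7.6 Hepes/MgCl2 buffer. Enzyme was pre-incubated with compound for 15 min at room temperature. Rate was taken from the 30-min fluorescence change (525/598 nm).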
Hits are given with their value; n = inactive; u = inconclusive; x = no result given; ! = repeats disagree; [ ] = another dose, or the depositor's remark. Calls come from the whole dose curve; as a rule, active = well fitted curve in the direction sought with a large enough effect; inconclusive = small, poorly fitted or top-dose-only effect, or another doubt; inactive = no such curve, though single readings can be large; an effect the other way counts as inactive or inconclusive.

SMILES | GRP78 ERSR act | 12-LOX inh | G9a inh | VDR inhibitor | Sfp PPTase inh
Cc1ccc(COc2ccc(C3C(C#N)=C(N)Oc4cc(O)ccc43)cc2)cc1 (stereo not drawn) | x | n | x | x | x
Cn1c(Cl)cnc1COC(=O)CC12CC3CC(CC(Br)(C3)C1)C2 | x | n | x | x | x
O=C(CN1CCN(c2ncccn2)CC1)Nc1ccccc1-n1cccc1 | n | u | 4.5µM | n | 79µM
O=C(CCc1ccccc1)Nc1nnc(-c2ccccn2)o1 | n | n | u | n | n
Cc1cc(F)ccc1S(=O)(=O)Nc1ccc(N2CCCC2)c(F)c1 | x | 4µM | x | x | x
O=C(O)CCn1c(CO)nc2ccccc21 | n | n | n | n | n
COc1ccc(-c2n[nH]c(=S)n2-c2ccc(C)cc2)cc1OC | n | u | 3.98µM | n | u
Cc1ccc(-c2nn(CCC(=O)O)cc2/C=C\C(=O)c2ccc(Br)cc2)cc1 | u | n | 25µM | 35µM | n
COc1ccc(-c2noc(CN3CCCC(C(=O)Nc4ccc(-c5ccno5)cc4)C3)n2)cc1OC (stereo not drawn) | x | n | x | x | x
O=C(COC(=O)c1ccc(S(=O)(=O)NCc2ccco2)cc1)Nc1ccccc1OC(F)F | n | n | 50µM | n | 32µM
CCOC(=O)c1ccc(N2Cc3ccccc3C2=NC(=O)c2ccncc2)cc1 | n | n | u | n | n
Cc1ccc(NC(=O)c2cc(-c3cccs3)nc3ccccc23)nc1 | n | u | 40µM | n | n
CCOC(=O)CN1C(=O)S/C(=C\c2ccc(-c3cccc(C(=O)O)c3C)o2)C1=O | n | n | x | n | x
CCn1ncc(CNC(=O)CCCSc2nc(-c3ccco3)cc(C(F)(F)F)n2)c1C | n | n | 16µM | n | n
Cc1noc(-c2ccc3c(c2)OCO3)c1C(=O)N1CCC(Cc2ccc(F)cc2)CC1 | x | n | x | x | x
CC1CCC(COC(=O)C[N+]2(C)CCCCC2)C(C)C1 (stereo not drawn) | x | 22.4µM | x | x | x
O=C1/C(=C/c2cccnc2)SC(=S)N1Cc1ccco1 | n | n | x | n | x
CCCCS(=O)(=O)CC(O)CSc1nc(-c2ccc(C)cc2)cc(-c2ccccc2)c1C#N (stereo not drawn) | n | n | 7.9µM | n | x
C=CCn1c(C)cc(C2=NNC(=Nc3ccc(C)cc3)SC2)c1C | n | u | n | n | 79µM
CC(C)Oc1ccc(C(=O)NCC(c2ccc(N(C)C)cc2)N2CCc3ccccc32)cc1 (stereo not drawn) | n | n | 14µM | n | x
CC[n+]1c(C)cc2c(sc3ccccc32)c1C | n | u | 22µM | n | n
O=C(O)c1ccc(/C=C2/SC(=S)N(Cc3ccccc3)C2=O)cc1 | n | n | u | u | n
COC(=O)c1c(NC(=O)CC2Nc3cc(C)c(C)cc3NC2=O)sc(C)c1C (stereo not drawn) | n | x | 20µM | n | 56µM
COc1ccc(Br)c2oc(SC)cc(=O)c12 | n | u | 40µM | n | n
CC1CN(C(c2ccco2)c2sc3ncnn3c2O)CC(C)O1 (stereo not drawn) | n | u | 39.8µM | n | 39.8µM
SMILES | GRP78 ERSR act | 12-LOX inh | G9a inh | VDR inhibitor | Sfp PPTase inh
COC(F)(C(=O)Nc1ccccc1C(C)C)C(F)(F)F (stereo not drawn) | x | n | x | x | x
Cc1ccc2[nH]c(C(=O)NC(C)c3ccccc3)cc2c1 (stereo not drawn) | x | n | x | x | x
Cc1c(C(c2cccc([N+](=O)[O-])c2O)c2c(C)n(C)n(-c3ccccc3)c2=O)c(=O)n(-c2ccccc2)n1C | n | n | n[12.7 µM] | n | n
CCCC(=O)NNc1cc(=O)c2c(=O)n(C)c(=O)n(C)c2[nH]1 | n | 16µM | n | n | n
Cc1noc(C)c1C(=O)NCC(=O)N1CCCCCCNC(=O)CC1c1ccccc1 (stereo not drawn) | x | n | x | x | x
CN(C)c1cc(CNC(=O)Nc2nnc(C3CC3)s2)ccn1 | x | n | x | x | x
Cc1cc(C(=O)CSC(C)c2nc3ccccc3c(=O)[nH]2)c(C)n1C (stereo not drawn) | n | u | 50µM | n | n
O=C(CSc1nc(-c2ccccc2)cc(C(F)(F)F)n1)NC1CCCCC1 | x | n | x | x | x
CCN1C(c2ccc(F)cc2)=CS/C1=C(\C#N)c1nnc2n1-c1ccccc1SC2 | n | u | 32µM | n | n
O=c1/c(=C\c2ccc3c(c2)OCO3)sc2n1CCCN=2 | n | u | n | n | n
S=c1[nH]nc(Cc2noc3ccccc23)n1-c1ccccc1 | n | n | 2.82µM | n | n
Cc1sc2ncnc(N3CCC(C(=O)Nc4ccc(Cl)cc4Cl)CC3)c2c1C | n | n | 56µM | n | x
Cc1ccccc1N1CC(=O)N(c2ccccc2C)CC1=O | n | n | n | n | n
Fc1cccc(CSc2ccc(-c3ccco3)nn2)c1 | n | n | u | n | 15.8µM
O=C(Nc1ccc(S(=O)(=O)Nc2nccs2)cc1)C1=NN(c2ccccc2)C(=O)CC1 | n | n | 44.7µM | n | n
Cc1ccccc1C1CC(=O)Oc2ccc(O)cc21 (stereo not drawn) | n | x | 10µM | u | 126µM
CSc1ccc(C2CC(=O)Nc3nc(SC)[nH]c(=O)c32)cc1 (stereo not drawn) | n | n | n | n | n
Oc1sc(C=Nc2ccc(F)cc2)c2ccccc12 | n | n | u | n | 14µM
Cc1csc(NC(=O)C2CC(=O)N(c3n[nH]c4cccc(F)c34)C2)n1 (stereo not drawn) | x | n | x | x | x
Cc1cc2nc3n(c(=O)c2n1CC(=O)NC(C)c1ccccc1)CCCCC3 (stereo not drawn) | x | n | x | x | x
O=C(O)CSc1nnnn1C1CCCCC1 | n | n | n[0.501 µM] | 71µM | n
Cn1cccc1-c1nc2ccc([N+](=O)[O-])cc2[nH]1 | n | u | 8.91µM | n | 79.4µM
CCOC(=O)CN1C(=O)CC(c2ccc([N+](=O)[O-])cc2)C1=O (stereo not drawn) | n | n | 45µM | n | n
c1ccc(SSc2ccccn2)nc1 | n | x | x | 3.2µM | x
CC(SCc1cccc(Cl)c1)C(=O)NC(N)=O (stereo not drawn) | x | n | x | x | x
SMILES | GRP78 ERSR act | 12-LOX inh | G9a inh | VDR inhibitor | Sfp PPTase inh
CN(C(=O)Cn1c(Cl)nc2c1c(=O)n(C)c(=O)n2C)C1CCS(=O)(=O)C1 (stereo not drawn) | n | u | 56µM | n | x
O=[N+]([O-])c1ccccc1C=NNc1ccccc1 | n | 20µM | x | n | x
O=C(CSc1ccc(Br)cc1)N1CCN(C(=O)c2ccco2)CC1 | n | u | 45µM | n | n
Cn1c(CNc2ccccc2)c(C#N)c2ccccc21 | x | n | x | x | x
COc1ccc(C(=O)N2CCCC(Nc3ccc(C)c(C)c3)C2)c(OC)n1 (stereo not drawn) | n | n | 45µM | n | n
CN(C)C(=O)CN1CCCN(Cc2nc3ccccc3o2)CC1 | x | n | x | x | x
N#Cc1nc(COc2ccccc2F)oc1NCCc1ccccc1 | n | n | u | u | n
NC(=O)n1c(O)c(C(=O)c2cccs2)c2cc(Cl)ccc21 | n | n | u | 45µM | n
Cc1c(C(=O)O)sc2nc(CSc3nnc(-c4ccc(F)cc4)n3C)[nH]c(=O)c12 | n | n | 35.5µM | n | n
COc1cc(OC)c(C2CC(=O)N3CN(C)CSC3=C2C#N)cc1OC (stereo not drawn) | n | 15.8µM | 1.26µM | u | 3.55µM
CC(=O)Oc1cccc2cc(-c3nc(-c4ccccc4)no3)c(=O)oc12 | x | n | x | x | x
COCC(C)n1c(C)cc(C(=O)COc2ccc(N(C)S(=O)(=O)c3ccc(NC(C)=O)cc3)cc2)c1C (stereo not drawn) | n | n | 35µM | n | x

High-throughput results: PubChem, National Center for Advancing Translational Sciences (NCATS)
